Measured values reported in PubChem BioAssay AID1159580 (chemical genetic matrix, 2015).
Where “and” joins values, the source holds several entries; their conditions need not be identical. Identical values can stand only once. About 2,000 (36%) of roughly 5,500 compounds were called active. Not shown: some 18% with an inconclusive outcome. No stated cut-off is given here; in the data, active means normalized growth mostly below about 0.91 (no sharp cut-off); inconclusive means no clear call, values can overlap the other calls; inactive means mostly above about 0.92. The list shows a part of the results.

Test: chemical genetic growth profiling, strain panel (AID 1159580);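 further: tested at 20 µM; growth read once vehicle control cultures reached saturation at 30 °C; 1 = growth at the plate median or of vehicle wells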
Conditions: S. cerevisiae deletion strains, growth OD

Measured: normalized growth

COc1ccc(C(=O)c2ccccc2O)c(O)c1
0.676 (active) and 0.932 (inactive): locus YJL095W, strain BCK1, stronger effect = lower value
active: locus YAL026C, strain drs2, stronger effect = lower value 0.815 | locus YAL030W, strain snc1, stronger effect = lower value 0.894 | locus YBL061C, strain skt5, stronger effect = lower value 0.818 | locus YBR009C, strain hhf1, stronger effect = lower value 0.806 | locus YBR021W, strain FUR4, stronger effect = lower value 0.817 | locus YBR023C, strain chs3, stronger effect = lower value 0.867 | locus YBR171W, strain sec66, stronger effect = lower value 0.823 | locus YBR231C, strain swc5, stronger effect = lower value 0.887 | locus YBR279W, strain paf1, stronger effect = lower value 0.902 | locus YCL011C, strain gbp2, stronger effect = lower value 0.876 | locus YCL016C, strain dcc1, stronger effect = lower value 0.905 | locus YCL061C, strain MRC1, stronger effect = lower value 0.888 | locus YCL069W, strain vba3, stronger effect = lower value 0.869 | locus YCR088W, strain abp1, stronger effect = lower value 0.888 | locus YDL040C, strain nat1, stronger effect = lower value 0.893 | locus YDL192W, strain arf1, stronger effect = lower value 0.915 | locus YDR001C, strain nth1, stronger effect = lower value 0.888 | locus YDR137W, strain rgp1, stronger effect = lower value 0.43 | locus YDR159W, strain sac3, stronger effect = lower value 0.757 | locus YDR195W, strain ref2 1.2 [resistant] | locus YDR297W, strain sur2, stronger effect = lower value 0.878 | locus YDR318W, strain mcm21, stronger effect = lower value 0.91 | locus YDR334W, strain swr1, stronger effect = lower value 0.89 | locus YDR335W, strain msn5, stronger effect = lower value 0.889 | locus YDR388W, stronger effect = lower value 0.92 | locus YDR392W, strain spt3, stronger effect = lower value 0.417 | locus YDR502C, strain sam2, stronger effect = lower value 0.871 | locus YEL003W, strain gim4, stronger effect = lower value 0.83 | locus YEL037C, strain rad23, stronger effect = lower value 0.874 | locus YEL061C, strain CIN8 (second series), stronger effect = lower value 0.874 | locus YER015W, strain faa2, stronger effect = lower value 0.876 | locus YER016W, strain bim1, stronger effect = lower value 0.883 | locus YER111C, strain swi4, stronger effect = lower value 0.885 | locus YER155C, strain BEM2 (second series), stronger effect = lower value 0.444 | locus YGL167C, strain pmr1, stronger effect = lower value 0.843 | locus YGL173C, strain kem1, stronger effect = lower value 0.817 | locus YGL227W, strain vid30, stronger effect = lower value 0.879 | locus YGL240W, strain doc1, stronger effect = lower value 0.734 | locus YGL248W, strain PDE1, stronger effect = lower value 0.876 | locus YGL253W, strain hxk2, stronger effect = lower value 0.799 | locus YGR135W, strain pre9, stronger effect = lower value 0.822 | locus YGR252W, strain gcn5, stronger effect = lower value 0.751 | locus YHR013C, strain ard1, stronger effect = lower value 0.725 | locus YHR027C, strain rpn1, stronger effect = lower value 0.883 | locus YHR142W, strain chs7, stronger effect = lower value 0.722 | locus YIR030C, strain dcg1, stronger effect = lower value 0.918 | locus YJL092W, strain hpr5, stronger effect = lower value 0.876 | locus YJL095W, strain BCK1 (second series), stronger effect = lower value 0.727 | locus YJL129C, strain trk1, stronger effect = lower value 0.8 | locus YJL154C, strain vps35, stronger effect = lower value 0.884 | locus YJL164C, strain tpk1, stronger effect = lower value 0.798 | locus YJL166W, strain qcr8, stronger effect = lower value 0.881 | locus YJL187C, strain SWE1, stronger effect = lower value 0.88
inactive: locus YAL013W, strain DEP1, stronger effect = lower value 0.91 | locus YAL021C, strain ccr4, stronger effect = lower value 0.992 | locus YBR229C, strain ROT2, stronger effect = lower value 0.95 | locus YCL029C, strain bik1, stronger effect = lower value 0.929 | locus YDL005C, strain med2, stronger effect = lower value 0.918 | locus YDL035C, strain GPR1, stronger effect = lower value 0.962 | locus YDL074C, strain BRE1, stronger effect = lower value 0.845 | locus YDL101C, strain DUN1, stronger effect = lower value 0.944 | locus YDL134C, strain PPH21, stronger effect = lower value 0.933 | locus YDL185W, strain tfp1, stronger effect = lower value 0.921 | locus YDR069C, strain doa4, stronger effect = lower value 0.912 | locus YDR101C, strain arx1, stronger effect = lower value 0.949 | locus YDR150W, strain NUM1, stronger effect = lower value 0.961 | locus YDR162C, strain NBP2, stronger effect = lower value 0.926 | locus YEL061C, strain CIN8, stronger effect = lower value 0.952 | locus YER110C, stronger effect = lower value 0.913 | locus YER155C, strain BEM2, stronger effect = lower value 0.949 | locus YER167W, strain BCK2, stronger effect = lower value 0.951 | locus YFR010W, strain ubp6, stronger effect = lower value 0.902 | locus YGL078C, strain dbp3, stronger effect = lower value 0.947 | locus YGL086W, strain mad1, stronger effect = lower value 0.932 | locus YGR078C, strain PAC10, stronger effect = lower value 0.903 | locus YGR229C, strain SMI1, stronger effect = lower value 0.894 | locus YHR030C, strain SLT2, stronger effect = lower value 0.922 and 0.947 | locus YHR079C, strain IRE1 (second series), stronger effect = lower value 0.932 | locus YHR079C, strain IRE1, stronger effect = lower value 0.957 | locus YHR094C, strain hxt1, stronger effect = lower value 0.933 | locus YHR129C, strain ARP1, stronger effect = lower value 0.949 | locus YHR200W, strain rpn10, stronger effect = lower value 0.937 | locus YIL066C, strain RNR3, stronger effect = lower value 0.946 | locus YIL073C, strain SPO22, stronger effect = lower value 0.84 | locus YIL125W, strain kgd1, stronger effect = lower value 0.943 | locus YJL115W, strain asf1, stronger effect = lower value 0.91 | locus YJL134W, strain LCB3, stronger effect = lower value 0.953 | locus YJL168C, strain set2, stronger effect = lower value 0.938 | locus YJL187C, strain SWE1 (second series), stronger effect = lower value 0.896 | locus YJR043C, strain POL32, stronger effect = lower value 0.976
